The campaign covered roughly 52,000 compounds. About 4,300 (8.3%) were called active. The full list was thinned out, with actives kept by preference. Unmarked numbers belong to inactive results. Rule as the data show it: active = survival mostly below about 52% (no sharp cut-off); inactive = mostly above about 56%.
What follows are compounds tested on DeltatarO mutant (assay: S. aureus survival, RN4220 and DeltatarO strains – OD600, teichoic acid synthesis inhibitors, primary screen (AID 463173)). Conditions: S. aureus RN4220 wild type/DeltatarO growth, OD600, 18 h, active compounds read low, screened at 18.75 µg/mL (by protocol).

Structure (SMILES) | survival
Cc1ccc(OCC(=O)Nc2cccc(-c3nc4ccccc4o3)c2C)cc1C | 55% (active)
O=C(NC1CCCCC1)c1ccc2c(c1)N(Cc1cccc(Cl)c1)C(=O)c1ccccc1S2=O (stereo unspecified) | 101%
CCCCOc1ccc(C2c3c(-c4ccccc4O)n[nH]c3C(=O)N2Cc2ccncc2)cc1OC (stereo unspecified) | 61%
CC(C)Cn1c(=O)c2ccccc2n2c(CCC(=O)N3CCN(c4ccccc4F)CC3)nnc12 | 92%
Cc1ccc(S(=O)(=O)CCc2nnc(NC(=O)CCCC(=O)Nc3cc(C)on3)s2)cc1 | 104%
CCOc1ccccc1NC(=O)CN1C=NS(=O)(=O)c2ccccc21 | 72%
Cc1cccc(CS(=O)(=O)c2ncc(Cl)c(C(=O)Nc3nnc(C(C)C)s3)n2)c1 | 28% (active)
COc1ccccc1Cc1nc2ccccc2nc1SCC(=O)NCc1ccccc1Cl | 135%
O=C(CN(c1cc(C(F)(F)F)ccc1Cl)S(=O)(=O)c1ccccc1)NCCc1ccccc1 | 66%
Cc1cccc(-c2noc(CN(C(=O)c3ccc(C)c(C)c3)C(C)C)n2)c1 | -3% (active)
CC(=O)c1ccc(NC(=O)CCc2c(C)nc3cc(-c4ccc(Cl)cc4)nn3c2C)cc1 | 47%
COc1cccc(-c2nnc(SCC(=O)N3c4ccccc4Sc4ccccc43)o2)c1 | 35% (active)
CCC(=O)Nc1ccc2nc(SCc3ccccc3)sc2c1 | 76%
O=c1c2c3c(sc2nc(NCCO)n1-c1ccccc1)CCCC3 | 92%
CCOC(=O)c1cc(C)n(CC2CCC(C(=O)Nc3ccc(Cl)cc3)CC2)c1C (stereo unspecified) | 46% (active)
COc1cccc(OC)c1C(=O)Nc1cccc(-c2nc3cc(C)cc(C)c3o2)c1 | 68%
Oc1ccccc1-c1nc(/C=C/c2ccccc2Cl)nn1-c1ccccc1 | 14% (active)
Cc1cc(C)c(C#N)c(S(C)(=O)=O)n1 | 106%
COc1ccc(OC)c(C2CC(=O)c3c([nH]c(C(=O)OC4CCC(C)CC4)c3C)C2)c1 (stereo unspecified) | 81%
N#C/C(=C\c1ccc(-c2ccc(Cl)c(C(=O)O)c2)o1)c1nc2ccccc2[nH]1 | 55% (active)
Cc1ccc(-n2cc(C(=O)Oc3cccc(C)c3)c3ccccc3c2=O)cc1 | 69%
CCc1ccc2c(c1)c(=O)c(C(=O)c1ccc(C)cc1)cn2CC(=O)Nc1ccc2c(c1)OCCO2 | 61%
COc1ccc(-c2cc(C(N)=O)on2)c(OC)c1 | 99%

Structure (SMILES) | survival
CCC(C(=O)NCc1ccccc1)n1nc(C)c2sc3ccccc3c2c1=O (stereo unspecified) | 70%
COc1ccc(-c2cc(C(F)(F)F)nc(SCC(=O)N3CCCCC3)n2)cc1 | 74%
CCN(CC)C(=O)Cn1c(SCC(=O)Nc2ccc(F)cc2)nc2ccccc21 | 100%
CC(Oc1ccccc1)C(=O)Nc1ccccc1C(=O)OCc1cc(=O)n2nc(C(C)C)sc2n1 (stereo unspecified) | 83%
COC(=O)c1sc2cccc(F)c2c1S(=O)(=O)NCc1ccc(F)cc1 | 103%
CCOC(=O)c1c(CN(C)C)oc2ccc(O)cc12 | 88%
COc1cc(NC(=O)c2ccc3c(Cl)c4c(nc3c2)CCC4)cc(OC)c1OC | 62%
Cc1ccc(NC(=O)c2cccc(NC(=O)N3CCSc4ncccc43)c2)cc1Cl | 88%
O=C(NC1CCCCC1)C(c1ccc(O)c(O)c1)N(C(=O)Cn1nnc2ccccc21)C1CCCCC1 (stereo unspecified) | 99%
C#CCOc1c(Br)cc(C2C(C(=O)OC)=C(C)NC3=C2C(=O)c2ccccc23)cc1OCC (stereo unspecified) | 62%
Cc1ccc(-c2noc(-c3ccccc3NC(=O)C3CC(=O)N(c4cccc(C)c4)C3)n2)cc1 (stereo unspecified) | 66%
CCOC(=O)C1=C(CN2CCC(C(=O)OCC)CC2)NC(=O)NC1c1ccc(Cl)cc1 (stereo unspecified) | 111%
COc1ccccc1CCNC(=O)C(=O)NCC(c1ccco1)S(=O)(=O)c1ccccc1 (stereo unspecified) | 77%
CCOc1ccc(NC(=O)CSC2=Nc3ccccc3C3=NC(CCC(=O)NCc4cccs4)C(=O)N23)cc1 (stereo unspecified) | 70%
COc1ccc(CNC(=O)c2ccc(-c3nc(CSc4ccccc4)c(C)o3)cc2)c(OC)c1 | 85%
CCOc1ccc(S(=O)(=O)Nc2ccc3c(c2)CCCN3S(=O)(=O)c2ccc(C)cc2)cc1 | 88%
COCCCNC(=O)C1CCN(Cc2nc(-c3ccc(OC)c(OC)c3)oc2C)CC1 | 88%
CCOC(=O)Cn1c(=N)n(CCOc2ccc(OC)cc2)c2ccccc21 | 43% (active)
Cc1oc(-c2ccc(Cl)cc2)nc1CN1CCC(C(=O)NCCCN2CCN(c3cccc(Cl)c3)CC2)CC1 | 42% (active)
O=C(NC1CCCC1)C(c1ccncc1)N(CCCN1CCOCC1)C(=O)c1ccc(-c2ccccc2)[nH]1 (stereo unspecified) | 76%
Cc1ccc(C(=O)Nc2c(C)nc3ccccn3c2=O)cc1 | 74%
CC(OC(=O)CN1C(=O)COc2ccccc21)C(=O)NCc1cccs1 (stereo unspecified) | 100%
Cc1ccc(Cl)cc1N1CCN(c2nc3ccccc3c3nc(-c4cccnc4)nn23)CC1 | 114%

Source: PubChem BioAssay AID463173 (ICCB-Longwood Screening Facility, Harvard Medical School, 2010)
